About 83,000 compounds went through this panel and 20% of them were active in at least one assay; those are over-represented in the sample as a whole.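 A percent growth of 40 corresponds to 60% growth inhibition; 0 means no net growth; -100 means all cells died. Active threshold: below 10.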 Unmarked numbers belong to inactive results. Calls of active or inactive are those of the source.
Tested on: HL-60(TB) leukemia
Assay: NCI-60 one-dose screen, 48 h (100 = growth as untreated, 0 = no growth, -100 = all killed)
Settings: 10 µM unless noted

Question: With COc1ccc(-c2nc(N3CCN(C(=O)C4CCCCC4)CC3)c3c4c(sc3n2)CCCC4)cc1 as the compound, how does the growth read?
Answer: 39%

Question: Which growth does the source give for COC(=O)CNS(=O)(=O)c1ccc2c(c1)Cc1cc(S(=O)(=O)NCC(=O)OC)ccc1-2 here?
Answer: 98.5%

Question: How did the growth turn out when COc1cc(C2CC(=O)Nc3c2cc(Br)c2ccccc32)cc(Br)c1OC (configuration not stated) was run?
Answer: -2.09% (active)

Question: Which growth does the source give for Nc1n[nH]c2cc(F)c([C@@H]3Nc4c(F)cc5[nH]ncc5c4[C@H]4C5CCC(C5)[C@@H]34)cc12 (some centres not stated) here?
Answer: -30.1% (active)

Question: For CCCc1cccc(CCC)c1O, which growth is on record?
Answer: 105%

Question: Which growth does the source give for FC(F)(F)c1nn[nH]n1 here?
Answer: 102%

Question: How did the growth turn out when CC(=O)N[C@@H](CNC(=O)c1cc(NC(=O)c2cc(NC(=O)c3cc(NC(=O)c4nccn4C)cn3C)cn2C)cn1C)CC(=O)Nc1cn(C)c(C(=O)Nc2cc(C(=O)Nc3cc(C(=O)Nc4cc(C(=O)NCCCN(C)CCCNC(=O)c5cccc(C(=O)O)c5)n(C)c4)n(C)c3)n(C)c2)n1 was run?
Answer: 109%

Question: Which growth does the source give for C/C(=C\CCc1ccsc1)CC/C=C(\C)CCCN1CCN(CCO)CC1 here?
Answer: -38.3% (active)

Question: With CCN1C(=O)/C(=c2\sc3n(c2=O)NC2C(N=3)N(CC)C(=O)N2CC)c2ccccc21 (configuration not stated) as the compound, how does the growth read?
Answer: -4.75% (active)

Question: With CCCCN(CCCC)C(=O)[C@H](CC)[C@@H]1CC[C@@H](C)[C@@H]([C@H](C)[C@@H](O)[C@@H](C)C(=O)[C@H](CC)C2O[C@]3(C=CC(=O)[C@]4(CC[C@@](C)([C@H]5CC[C@](O)(CC)[C@H](C)O5)O4)O3)[C@H](C)C[C@@H]2C)O1 (some centres not stated) as the compound, how does the growth read?
Answer: -1.52% (active)

Question: C[N+]1=C(/C=C/c2ccccc2Cl)C(C)(C)c2ccccc21 was tested. Which growth did it give?
Answer: 53.5%

Question: How did the growth turn out when Cc1cccc(Oc2ccc(Nc3ncnc4ccc(NC(=O)CN5CCN(C)CC5)cc34)cc2Cl)c1 was run?
Answer: -40.2% (active)

Question: How did the growth turn out when COc1ccc(C2=NN(C=O)C(c3cccc(Nc4ccnc5cc(Cl)ccc45)c3)C2)cc1 (configuration not stated) was run?
Answer: -13.1% (active)

Question: Cc1ccc(-c2nc3c(N=Nc4ccc(S(N)(=O)=O)cc4)c(N)nn3c(N)c2C#N)cc1 was tested. Which growth did it give?
Answer: 2.71% (active)

Question: Which growth does the source give for COc1ccc(-c2csc(-c3cc(Cl)cc(Cl)c3Cl)n2)cc1 here?
Answer: 93.6%

Question: Which growth does the source give for C[C@H]1[C@H](C)CC[C@]2(C(=O)O)CC[C@]3(C)C(=CC[C@@H]4[C@@]5(C)C/C(=C/c6ccco6)C(=O)C(C)(C)[C@@H]5CC[C@]43C)[C@H]12 here?
Answer: -3.02% [100 µM] (active)

Question: Which growth does the source give for CC1=CCC(OC(=O)C(C)(O)CCC(O)(C(=O)OC2(C)C=CC(O)(C(C)C)CC2)C(C)C)(C(C)C)CC1 (configuration not stated) here?
Answer: 110%

Question: For CC(C)(C)OC(=O)NCc1cccc(N=C=S)c1, which growth is on record?
Answer: -24% (active)

Question: For COc1cc2nc(-c3ccc(Cl)cc3)cc(OCCCN3CCCC3)c2cc1OC, which growth is on record?
Answer: 32.4%

Question: Which growth does the source give for COc1cc(-c2c(C#N)c(-c3cccs3)nc3c2c(-c2ccccc2)nn3-c2ccccc2)ccc1O here?
Answer: 99.3%

Question: For CCOC(=O)c1cnc2c(N=Nc3ccc(OC)cc3)c(N)nn2c1N, which growth is on record?
Answer: 96.2%

Question: How did the growth turn out when COc1cc2c(c(OC)c1OC)-c1cc(I)c(O)cc1[C@@H](NC(C)=O)CC2 was run?
Answer: 12.7%

Question: For COc1cc2nnn3c4ncccc4c(N=O)c3c2cc1OC, which growth is on record?
Answer: -31.5% (active)

Question: Which growth does the source give for C[C@H]1[C@H]2[C@H]3CC[C@@H]4[C@@]5(C)CC[C@H](O)C(C)(C)[C@@H]5CC[C@@]4(C)[C@]3(C)CC[C@]23CO[C@]1(C)[C@@H](C(=O)/C=C\c1cccnc1)C3 here?
Answer: 47.5%

Question: How did the growth turn out when NC(=O)c1cccc([C@@H]2O[C@H](CO)[C@@H](O)[C@H]2O)c1 was run?
Answer: 39.5%

Question: For Cc1nc(Nc2cccc(NC(=O)Nc3ccc(Cl)cc3)c2)c2ccccc2n1, which growth is on record?
Answer: 78.6%

Question: CC[C@@H](c1ccc2cc(OC)ccc2c1)C(C)(C)C(=O)F was tested. Which growth did it give?
Answer: 104%

Question: How did the growth turn out when CCS(=O)(=O)OCCCl was run?
Answer: 86.7%

Question: How did the growth turn out when CCN(CC)CCCCCNc1cc(OC(=O)c2ccc(Cl)cc2)cc2cccnc12 was run?
Answer: 6.96% (active)

Question: With C#CCn1c2c(c3ccccc31)C[C@]1(C)[C@H]3CC[C@@H]4[C@@H]5C(=CCC[C@H]5C(=C)C)CC[C@@]4(C)[C@]3(C)CC[C@H]1C2(C)C as the compound, how does the growth read?
Answer: 101%

Question: Which growth does the source give for COc1ccccc1CNCCCCCCCCCCCCN1C(=O)c2ccc3c4c(ccc(c24)C1=O)C(=O)N(CCCCCCCCCCCCNCc1ccccc1OC)C3=O here?
Answer: 85.8%

Question: For CC1=CC(C)(C)Nc2ccc(Cc3ccc4c(c3)C(C)=CC(C)(C)N4)cc21, which growth is on record?
Answer: 122%

Reference: PubChem BioAssay (NCI)
